In PubChem BioAssay:
Where “and” joins values, the source holds several entries; their conditions need not be identical. Identical values can stand only once. Unmarked numbers belong to inactive results. Calls of active or inactive are those of the source.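 The calls were made as follows, unless noted: active = mean z-score across replicates of 1.96 or higher in either the MELAS or the Rieske mutant cell line; inactive = the rest.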

assay: blockers of cellular phospholipid synthesis – cell-based, LOPAC library, screen 4, primary screen (AID 1347384; call rule not given here); conditions: animal cells, phospholipid biosynthesis inhibition screen; at 10 µM

Structure (SMILES)	outcome
CC(C)(Oc1ccc(CCNC(=O)c2ccc(Cl)cc2)cc1)C(=O)O	inactive
CCCCNc1ccc(C(=O)OCCN(C)C)cc1	inactive
COc1cc2c(cc1OC)-c1cc(=Nc3c(C)cc(C)cc3C)n(C)c(=O)n1CC2	inactive
CN(C)CCC(c1ccccc1)c1ccccn1 (centres undefined)	inactive
CC(N)C(=O)OC(C)(C)Cc1ccc(Cl)cc1 (centres undefined)	inactive
c1cnc(N2CCN(Cc3ccc4c(c3)OCO4)CC2)nc1	inactive
CNCC(O)c1ccc(O)c(O)c1 (centres undefined)	inactive
CCCOc1ccccc1-c1nc2n[nH]nc2c(=O)[nH]1	inactive
COc1ccc(CN(CCN(C)C)c2ccccn2)cc1	inactive
CCN(CC)CCOCCOC(=O)C1(c2ccccc2)CCCC1	inactive
O=C(CCNNC(=O)c1ccncc1)NCc1ccccc1	inactive
CN1CCN(C2=Nc3ccccc3Oc3ccc(Cl)cc32)CC1	inactive
CSc1ccc2c(c1)C(N1CCN(C)CC1)Cc1ccccc1S2 (centres undefined)	inactive
OCc1cc(C(O)CNCCCCCCOCCCCc2ccccc2)ccc1O (centres undefined)	inactive
NC(N)=NC(=O)Cc1c(Cl)cccc1Cl	inactive
COCCc1ccc(OCC(O)CNC(C)C)cc1 (centres undefined)	inactive
CCCCC1C(=O)N(c2ccccc2)N(c2ccccc2)C1=O	inactive
CCOC(=O)C1=C(C)NC(C)=C(C(=O)OC)C1c1cccc(Cl)c1Cl (centres undefined)	inactive
O=C(NCCN1CCOCC1)c1ccc(Cl)cc1	inactive
NS(=O)(=O)Cc1noc2ccccc12	inactive
O=C1CC2(CCCC2)CC(=O)N1CCCCN1CCN(c2ncccn2)CC1	inactive

assay: MELAS cybrid and Rieske KO viability enhancers – cell-based, MELAS cybrids, Rieske KO mouse fibroblasts, CellTiter-Glo, primary screen (AID 1508586); conditions: MELAS cybrid survival, low glucose, CellTiter-Glo 48 h; hits give high values;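 also: z relative to plate mean and SD of compound and empty wells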

Structure (SMILES)	z-score
CC(C)(Oc1ccc(CCNC(=O)c2ccc(Cl)cc2)cc1)C(=O)O	-0.161 and 0.38 and -0.46
CC[N+](C)(C)Cc1ccccc1Br	0.582
CCCc1ncc(C[n+]2ccccc2C)c(N)n1	-0.137 and -0.369
CCCCNc1ccc(C(=O)OCCN(C)C)cc1	-0.338 and -0.454
COc1cc2c(cc1OC)-c1cc(=Nc3c(C)cc(C)cc3C)n(C)c(=O)n1CC2	1.02
CN(C)CCC(c1ccccc1)c1ccccn1 (centres undefined)	0.589 and -0.102 and 0.319
COc1cc(-c2ccc(=O)[nH]n2)ccc1OC(F)F	1.87 and 1.14
CC[C@]12CCCN3CCc4c(n(c5ccccc45)C(=O)C1)[C@@H]32	1.02
c1cnc(N2CCN(Cc3ccc4c(c3)OCO4)CC2)nc1	-0.549 and -0.596
C=C1c2cccc(O)c2C(O)=C2C(=O)[C@]3(O)C(O)=C(C(N)=O)C(=O)[C@@H](N(C)C)[C@@H]3[C@@H](O)[C@H]12	0.00753
CCCOc1ccccc1-c1nc2n[nH]nc2c(=O)[nH]1	0.137 and -0.665
COc1ccc(CN(CCN(C)C)c2ccccn2)cc1	0.327 and -0.721
Cc1c(N(C)C)c(=O)n(-c2ccccc2)n1C	-0.0296 and -0.452
CCN(CC)CCOCCOC(=O)C1(c2ccccc2)CCCC1	0.546
O=C(CCNNC(=O)c1ccncc1)NCc1ccccc1	-0.952 and 0.716
CN1CCN(C2=Nc3ccccc3Oc3ccc(Cl)cc32)CC1	-0.155 and 0.0915
CSc1ccc2c(c1)C(N1CCN(C)CC1)Cc1ccccc1S2 (centres undefined)	-0.294 and -0.887
OCc1cc(C(O)CNCCCCCCOCCCCc2ccccc2)ccc1O (centres undefined)	0.496 and 0.0699
Nc1ccc(S(=O)(=O)NC(=O)c2ccccc2)cc1	-0.2
O=C(O)c1ccccc1Nc1cccc(C(F)(F)F)c1	-0.231 and 0.292 and -0.218
NC(N)=NC(=O)Cc1c(Cl)cccc1Cl	-0.203 and -0.668
COCCc1ccc(OCC(O)CNC(C)C)cc1 (centres undefined)	-0.374 and 0.559 and -0.0156
CCCCC1C(=O)N(c2ccccc2)N(c2ccccc2)C1=O	0.0284 and -1.01 and 0.0538
